FBW7 activator = human FBW7 E3 ligase activation, primary screen; Q969H0; AlphaScreen FBW7–phospho-cyclin E peptide binding, activator screen; normalized activity (activation), % at 26.1 µM; hit rate 0.13% among 650,000; in the data active = normalized activity above about 1.9%;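 note: purified mutant Fbw7 with reduced substrate affinity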
TEAD-YAP block = TEAD-YAP interaction inhibition | hit rate 1.4% among 640,000 | HEK-TIYL cells, TEAD-Gal4/YAP UAS-luciferase luminescence | inhibition, % at 9.12 µM; in the data active = inhibition above about 32%;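 note: 0% = median of test compound wells and 100% = reference inhibitor wells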
MITF inh = blocks human microphthalmia-associated transcription factor | O75030 | AlphaScreen MITF homodimerization, bead proximity signal | inhibition, % at 2.6 µM | hit rate 0.91% among 650,000; in the data active = inhibition above about 50%;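 note: 0% = vehicle wells with protein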
GPR151 ag = activators of human GPR151; Q8TDV0; PathHunter beta-arrestin GPR151 cells, luminescence; activation, % at 11.2 µM; hit rate 1% among 650,000; AID 1508602; in the data active = activation above about 4.9%;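 note: 0% = median of compound wells and 100% = cells with positive control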
Target sequence (Q8TDV0 whole entry, looked up): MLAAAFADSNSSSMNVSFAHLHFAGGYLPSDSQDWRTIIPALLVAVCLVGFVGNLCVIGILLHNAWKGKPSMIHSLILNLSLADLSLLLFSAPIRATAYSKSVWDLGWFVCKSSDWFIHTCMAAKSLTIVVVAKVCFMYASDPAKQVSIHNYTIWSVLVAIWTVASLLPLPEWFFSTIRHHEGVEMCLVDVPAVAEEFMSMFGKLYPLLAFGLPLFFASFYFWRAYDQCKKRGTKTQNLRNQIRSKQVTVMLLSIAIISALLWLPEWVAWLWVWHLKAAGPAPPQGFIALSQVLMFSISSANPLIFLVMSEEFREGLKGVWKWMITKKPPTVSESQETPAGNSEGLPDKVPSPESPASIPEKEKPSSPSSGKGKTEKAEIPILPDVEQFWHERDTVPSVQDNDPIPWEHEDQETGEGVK
* marks the source's active call; other numbers are inactive results; . = no result shown. Most compounds without a hit are left out; they make up all but 3.5% or so of the library.

SMILES | FBW7 activator | TEAD-YAP block | MITF inh | GPR151 ag
O=C(NCCCCCCNC(=O)Nc1cccnc1)Nc1cccnc1 | 0 | 57* | -5 | 0
Oc1cccc(-c2cnn3c(NCCc4ccccn4)ccnc23)c1 | 0 | 85* | -13 | 0
CC(=O)c1cccc(-c2cc(Nc3ccc(N4CCOCC4)cc3)nc(N)n2)c1 | 0 | 46* | 0 | -3
CCC(=O)NC(c1cccs1)c1ccc2cccnc2c1O (stereo not given) | -1 | 77* | 30 | 1
COc1ccc(NS(=O)(=O)c2cccc3nonc23)cc1 | 0 | 6 | 1 | 0
Cc1ccc2ccc(C(Nc3ccccn3)c3ccccn3)c(O)c2n1 (stereo not given) | 0 | 39* | 6 | 0
O=C(Nc1nc(-c2ccccc2)c(C(=O)c2ccccc2)s1)c1cc(Cl)ccc1[N+](=O)[O-] | 0 | 1 | 0 | 1
Cc1ccc(NC(=O)CSc2n[nH]c(-c3ccccc3)n2)cc1 | 0 | 10 | 19 | -1
COc1ccc(Cl)cc1NC(=O)c1c(O)c2cccc3c2n(c1=O)CC3 | 0 | 1 | 8 | 2
CC(=O)NC1=NC(=O)/C(=C\c2ccc(I)o2)S1 | 0 | -3 | 75* | 1
Cc1nc(C)c(/C(O)=C/c2nc3ccccc3oc2=O)s1 | 1 | -4 | 58* | -3
CC1(C2CCN(C(=O)c3ccco3)CC2)NC(=O)N(Cc2ccc(F)cc2)C1=O (stereo not given) | 0 | -16 | -23 | 1
COc1ccccc1CCNC(=S)Nc1cccc(C(C)=O)c1 | 1 | 16 | 22 | -1
O=C1C2C3C=CC(CC3)C2C(=O)N1c1ccc2ccccc2c1 (stereo not given) | 0 | -36 | 3 | 0
CNC(=O)CNC(=O)CNC(=O)c1ccccc1 | 1 | 11 | -7 | 0
COc1ccc(/C(C)=N/NC(=O)c2cc(Br)ccc2OC)cc1 | 0 | -9 | -18 | 0
COc1ccc(CN2CCN(C(=O)c3cccnc3)CC2)c(OC)c1OC | 0 | 10 | 32 | 1
Cc1cccc2c1N(C)/C(=C/c1cccc[n+]1C)C=C2 | 0 | 9 | -3 | 2
Cc1cc(-c2ccccc2)nc2cc(C(=O)Nc3cc(Oc4ccc(F)cc4)cc([N+](=O)[O-])c3)nn12 | 0 | 3 | 0 | 0
N[C@H](CCc1ccccc1)c1nc2ccc(-c3cn[nH]c3)cc2c(=O)[nH]1 | -1 | -4 | 17 | 1
N#Cc1cc2c(nc1SC1CC(=O)N(c3ccccc3)C1=O)CCCCC2 (stereo not given) | 0 | -19 | 0 | -1
CC1=C(C(=O)OCc2ccccc2)C(c2cccc([N+](=O)[O-])c2)C2=C(CC(c3ccccc3)CC2=O)N1 (stereo not given) | 0 | 56* | -4 | 0
Cc1cc(C(F)(F)F)c(N)c(SCC(=O)Nc2nc3ccccc3s2)n1 | 0 | 65* | -3 | 1
O=C(Nc1ccc2c(c1)OCO2)c1cccc(C(=O)Nc2ccc3c(c2)OCO3)n1 | 0 | 5 | 3 | 3
CCN1CCN(Cc2cc(Cl)c3cccnc3c2O)CC1 | 0 | 47* | 50 | 1
SMILES | FBW7 activator | TEAD-YAP block | MITF inh | GPR151 ag
Cc1[nH]n2c(=O)cc(C(C)(C)C)nc2c1-c1cccs1 | 0 | 50* | 13 | -1
C=CCNC(=O)c1ccccc1NC(=O)C(C)N(c1ccccc1)S(C)(=O)=O (stereo not given) | 0 | 7 | -4 | -3
CC(C)C(CO)Nc1nccn2c(-c3ccc(C(=O)NC4CC4)cc3)cnc12 (stereo not given) | 0 | 51* | -12 | -1
CC(C)(C)n1nc2c(c1NC(=O)c1ccccc1I)CS(=O)(=O)C2 | 0 | -21 | -5 | 2
C=CCOC(=O)C1=C(C)Nc2nnnn2C1c1cccc(OC)c1 (stereo not given) | 0 | 50* | 12 | -1
COc1ccc(-c2nc(NCCc3ccc(O)cc3)c3[nH]cnc3n2)cc1 | 0 | 59* | 2 | 1
Fc1ccc(-c2cnc3ccc(NCCc4ccccn4)nn23)cc1 | 0 | 68* | 17 | 0
O=C(O)CCC(=O)Nc1ccc(Cl)c(C(=O)O)c1 | 0 | 9 | 6 | -1
CCC(=O)Nc1ccc(C2=NNC(=NC3CC3)SC2)cc1 | 0 | 51* | -2 | -3
COc1ccc(NC(=O)Nc2ccc(CN3CCN(C)CC3)cc2)cc1 | 0 | -45 | 8 | 0
CCOC(=O)/C(=C\N(C)C)C(=O)c1cc([N+](=O)[O-])c(Cl)cc1Cl | 0 | 38* | 5 | 0
Cc1cc(-c2ccc(N=Nc3ccc4c(S(=O)(=O)O)cc(S(=O)(=O)O)c(N)c4c3O)c(C)c2)ccc1N=Nc1ccc2c(S(=O)(=O)O)cc(S(=O)(=O)O)c(N)c2c1O | 0 | . | 78* | 0
O=C(COc1ccc(Br)cc1)Nc1ccc(F)cc1 | 0 | -9 | -4 | 0
CCOCCOc1cccc(C(=O)Nc2ccc3ccccc3c2)c1 | 1 | 39* | 10 | -3
COc1ccc(/C=C2\SC(=Nc3cc(C)cc(C)c3)NC2=O)c(OC)c1 | 0 | 57* | 0 | 0
c1ccc(N2CCN(Cc3nnnn3Cc3cccs3)CC2)cc1 | 0 | -2 | -1 | 1
COCc1nnc(NC(=O)c2ccc(OC)cc2)s1 | 0 | -31 | -1 | -2
COc1cccc(/C=N/NC(=O)c2ccc(Cl)c(Cl)c2)c1O | 0 | 9 | 7 | -1
O=C(CNCc1ccc(Cl)cc1)Nc1cccc(Cl)c1Cl | 0 | 1 | -10 | 2
CCCc1nnc(SCc2ccc(Cl)cc2)n1N | 0 | -1 | -4 | 1
COc1ccc(-c2nc3cc(C)c(Cl)cc3nc2-c2ccc(OC)cc2)cc1 | 0 | 5 | -6 | 0
N#Cc1c(NC(=O)CSc2nc3scc(-c4ccccc4)c3c(=O)n2-c2ccccc2)sc2c1CCCCC2 | 0 | 11 | -3 | 0
COc1ccc(-n2cc(C(=O)Nc3ccccc3C(F)(F)F)c3ccccc3c2=O)cc1 | 0 | 2 | 6 | -2
CN1C(=O)c2ccc(NC(=O)c3ccccc3Br)cc2C1=O | 2.0* | -5 | 2 | -1
O=C(NNC(=S)NC(=O)C(c1ccccc1)c1ccccc1)c1ccccc1O | -2 | 86* | 23 | 0
SMILES | FBW7 activator | TEAD-YAP block | MITF inh | GPR151 ag
C[n+]1ccccc1/C=C1\Sc2ccccc2N1CCCS(=O)(=O)O | 2.5* | -2 | 24 | -2
O=c1c(CN2CCCCC2)coc2ccc(Cl)cc12 | 0 | -7 | 2 | -1
c1ccc(-n2cnc3c(NCCN4CCOCC4)nc(NCCN4CCOCC4)nc32)cc1 | 0 | 6 | 7 | -1
OCc1ccccc1-c1cnc2c(Nc3ccc4[nH]ccc4c3)nccn12 | 0 | 93* | 13 | -5
CCOC(=O)CSC1=C(C#N)C(c2ccco2)CC(=O)N1 (stereo not given) | 0 | 55* | 1 | 0
CCOc1ccccc1NC(=O)C(C)Oc1ccc(OC)cc1 (stereo not given) | 0 | 48* | -3 | 0
CCCNc1nc(Nc2nccc3ccccc23)nc2c1ncn2-c1ccsc1 | 0 | 65* | 9 | 0
CC(C)[C@H](Cn1nc(-c2ccc(F)c(F)c2)ccc1=O)NC(=O)c1ccncc1 | 0 | 3 | 11 | -1

Source: PubChem
